According to PubChem BioAssay (Tox21):
Records with an inconclusive call do not appear. Active and inactive are the calls of the source. Calls follow the shape of the dose curve; as a rule, active = well fitted cell-killing curve with a large enough effect in the repeat runs; inconclusive = weak or mixed curves, or effect the other way; inactive = flat fitted curve, though single readings scatter.

Experiment: qHTS assay to identify small molecule antagonists of the constitutive androstane receptor (CAR) signaling pathway - cell viability counter screen (AID 1224837); also: nearly all actives have a fitted effect of over 45% in size
Details: HepG2-CYP2B6-hCAR viability, CellTiter-Fluor, 23 h, co-treated with 50 nM CITCO; series mostly up to 92.4 µM; activity change, negative = cytotoxicity: at the top concentration
Excerpt: National Center for Advancing Translational Sciences [NCATS]
NIH Chemical Genomics Center [NCGC]
U.S. Environmental Protection Agency [EPA]
National Institutes of Environmental Health Sciences [NIEHS]
National Toxicology Program [NTP]
U.S. Food and Drug Administration [FDA]
The constitutive androstane receptor (CAR) is a nuclear receptor which regulates multiple drug metabolizing enzymes (DMEs) and transporters. Activating CAR will generally increase the transcription and subsequent translation of CYP2B6 and CYP3A4. These two DMEs represent about 50% of the drug metabolizing potential in the body. When CAR is deactivated, the metabolizing potential in the body will decrease, subsequently increasing the toxicity in the body or lowering the therapeutic potential of a pro-drug. Recently, there have also been studies performed indicating CARs role in energy metabolism and cancer therapy. Therefore, inhibiting CARs activity could have a potential effect on diabetes and cancer. Identifying environmental toxins and compounds which modulate CAR, through the use of the Tox21 10K compound collection, will be an important step in determining the toxicity and potential therapeutic effects these factors will have on the human body. To differentiate true CAR antagonists from cytotoxic substances, the assay is multiplexed with a cell viability assay.
Tox21 Assay Protocol Summary:
A double-stable (hCAR and CYP2B6-2.2kb) transfected cell line, derived from human hepatoma (HepG2) cells, was utilized for the duration of the quantitative high-throughput screens. The HepG2-CYP2B6-hCAR cells were dispensed at 2500 cells/4 uL/well in 1536-well white solid bottom plates using a Multidrop Combi. After the assay plates were incubated at 37 C/5% CO2 for 4 hrs, 23 nL of compounds at 15 concentrations (from 5-48 columns) or positive control (from 1 to 4 columns) were transferred to the assay plates using a Pintool station. One uL of CITCO (final concentration = 50 nM) was added, using a Flying Reagent Dispenser, inside each well. After a 23 hr incubation period at 37 C/5% CO2, 1 uL of CellTiter-Fluor reagent was added into each well of the assay plates using a Flying Reagent Dispenser. The fluorescence intensity in the plates was then measured using a ViewLux plate reader.
% is scaled to controls: 0 for no effect and ±100 for the full control effect.

| SMILES | activity change, negative = cytotoxicity |
| --- | --- |
| Cc1ncc(CNC(=O)N(CCCl)N=O)c(N)n1 | -0.565% [at 42.5 µM] (inactive) |
| CCOP(=S)(OCC)SCSP(=S)(OCC)OCC | 6.39% (inactive) |
| COc1cc(OC)nc(NC(=O)NS(=O)(=O)c2ncccc2OCC(F)(F)F)n1 | 2.38% (inactive) |
| CNC(=O)O/N=C(\C)SC | -0.135% (inactive) |
| CCCCOP(=O)(O)OCCCC | 8.01% (inactive) |
| C[C@]12CC[C@H]3[C@@H](CC=C4C[C@@H](O)CC[C@@]43C)[C@@H]1CC[C@@H]2O | -5.14% [at 42.5 µM] (inactive) |
| CCC(=O)C(CCN(C)C)(c1ccccc1)c1ccccc1 | -11.5% [at 42.5 µM] (inactive) |
| O=C(O)c1cccc(Cl)c1 | 11.5% (inactive) |
| O=C1CN=C(c2ccccc2)c2cc([N+](=O)[O-])ccc2N1 | 0.684% [at 42.5 µM] (inactive) |
| C[N+](=O)[O-] | 5.82% (inactive) |
| CCN(CC)C(C)C(=O)c1ccccc1 (stereo not given) | 12.1% [at 42.5 µM] (inactive) |
| CC1(C(=O)Nc2ccc(O)c(Cl)c2Cl)CCCCC1 | -12.5% (inactive) |
| [O]=[Cd] | -3.1% (inactive) |
| CCSC(=O)N(CC)C1CCCCC1 | 2.87% (inactive) |
| C1CCC(C2CCCCC2)CC1 | -7.2% (inactive) |
| CC1CCC(=O)O1 (stereo not given) | 1.6% (inactive) |
| CN1C[C@@H](NS(=O)(=O)N(C)C)C[C@@H]2c3cccc4c3c(cn4C)C[C@H]21 | -12.2% [at 42.5 µM] (inactive) |
| COc1ccc2c(c1OC)CN1CCc3cc4c(cc3C1C2)OCO4 (stereo not given) | -11.7% [at 42.5 µM] (inactive) |
| CC1=C(C(=O)Nc2ccccc2)S(=O)(=O)CCO1 | -17.8% (inactive) |
| CC(CC(C#N)(c1ccccc1)c1ccccc1)N(C)C (stereo not given) | -22.3% (inactive) |

| SMILES | activity change, negative = cytotoxicity |
| --- | --- |
| CCCCP(CCCC)CCCC | -0.77% (inactive) |
| CCOP(=O)(N=C1SCCS1)OCC | 2.04% (inactive) |
| O=C1OC(CCN2CCCCC2)OC1(c1ccccc1)c1ccccc1 (stereo not given) | -7.66% [at 42.5 µM] (inactive) |
| O=P(O)(Oc1ccccc1)Oc1ccccc1 | -2.76% (inactive) |
| CN(C)CCc1ccc(O)cc1 | -4.52% [at 42.5 µM] (inactive) |
| O=[N+]([O-])c1ccc(CBr)cc1 | 1.26% (inactive) |
| Cc1cc(C)c(C(=O)P(=O)(C(=O)c2c(C)cc(C)cc2C)c2ccccc2)c(C)c1 | 7.02% (inactive) |
| O=C(O)c1ccc2[nH]cc(CCCCN3CC=C(c4ccccc4)CC3)c2c1 | 0.314% [at 42.5 µM] (inactive) |
| COC(=O)C(C)Oc1ccc(Oc2ccc(Cl)cc2Cl)cc1 (stereo not given) | -6.21% (inactive) |
| C=C(C)[C@@H]1CC=C(C=O)CC1 | -0.658% (inactive) |
| CCCSC(=O)N(CCC)CCC | 4.18% (inactive) |
| C[N+](C)=CCl | 10.2% (inactive) |
| O=NN1CCCCC1 | 3.98% (inactive) |
| CC(C=O)Cc1ccc2c(c1)OCO2 (stereo not given) | -0.542% (inactive) |
| CCOP(=S)(OCC)Oc1nc(Cl)n(C(C)C)n1 | -0.0943% (inactive) |
| CC(COc1ccc(Oc2ccccc2)cc1)Oc1ccccn1 (stereo not given) | -1.34% (inactive) |
| COc1cc(OC)nc(Sc2cccc(Cl)c2C(=O)O)n1 | 1.08% (inactive) |
| CCOP(=S)(OCC)SCSc1ccc(Cl)cc1 | 9.24% (inactive) |
| CC(Oc1ccc(Oc2ncc(C(F)(F)F)cc2Cl)cc1)C(=O)O (stereo not given) | -2.08% (inactive) |
| O=[N+]([O-])c1ccc2c3c(cccc13)CC2 | -11.1% (inactive) |
